Bioassay records (PubChem)
RORg inh: blocks mouse ROR gamma transcriptional activity; P51450; Drosophila S2 Gal4-RORgamma UAS-luciferase reporter, 20 h; Potency, µM (titrated, usually from 53.6 µM), most hits filed as inhibitors; hit rate 5.4% among 310,000; AID 2551; further: nearly all actives have a fitted effect of over 60% in size
Target sequence (P51450 whole entry, looked up, the tested form may be a part): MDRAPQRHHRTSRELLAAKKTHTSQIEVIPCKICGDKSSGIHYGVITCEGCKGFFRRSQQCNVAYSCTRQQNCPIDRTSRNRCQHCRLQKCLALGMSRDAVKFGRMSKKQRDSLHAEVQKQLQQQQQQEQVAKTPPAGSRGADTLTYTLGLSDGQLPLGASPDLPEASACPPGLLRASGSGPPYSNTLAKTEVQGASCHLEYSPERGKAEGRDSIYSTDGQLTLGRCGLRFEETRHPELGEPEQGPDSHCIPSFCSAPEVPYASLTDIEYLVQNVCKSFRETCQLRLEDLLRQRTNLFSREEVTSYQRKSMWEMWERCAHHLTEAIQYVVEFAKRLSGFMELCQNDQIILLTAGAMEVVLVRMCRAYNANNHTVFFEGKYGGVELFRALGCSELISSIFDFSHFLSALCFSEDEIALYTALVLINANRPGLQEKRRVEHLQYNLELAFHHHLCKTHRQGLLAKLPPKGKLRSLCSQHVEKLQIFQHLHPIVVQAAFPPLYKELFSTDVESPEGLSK
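Using a luciferase readout, inhibitors were identified by reduced reporter activity in Drosophila cells coexpressing a copper-inducible Gal4–ROR gamma fusion and UAS-driven Photinus luciferase, incubated 20 hr after 700 uM copper sulfate.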
IL-1B inflam inh: blocks inflammasome-driven IL-1 beta release; hit rate 4.7% among 360,000; AID 743279; THP-1 LPS/ATP IL-1B secretion, AlphaLISA, 16 h; hits give low values; activity change, % at 57.5 µM; in the data active means activity change below about -50%; inconclusive means mostly about -30% to -49%
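THP-1 cells pretreated 1 hr with compounds (up to 57.5 uM final), then stimulated with LPS (250 ng/mL final) plus ATP (1.25 mM final); secreted IL-1B measured by AlphaLISA after 16 hr, decreased signal indicating inhibition.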
VP16 counter: Gal4-VP16 reporter inhibition counter-screen. Potency, µM (series often up to 53.6 µM), actives largely listed as inhibitors. hit rate 3.5% among 310,000. Drosophila S2 Gal4-VP16 UAS-luciferase, luminescence, 20 h. AID 2546;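 further: Gal4-VP16 expression switched on by copper sulfate through the metallothionein promoter; nearly all actives have a fitted effect of over 50% in size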
MCF10A rerep: inducers of DNA re-replication in MCF 10A breast cells; Potency, µM (doses to about 46.1 µM), most hits filed as activators; MCF 10A DNA re-replication, Hoechst nuclear intensity, 48 h; hit rate 2.9% among 350,000; further: nearly all actives have a fitted effect of over 50% in size
SW480 rereplic: induces DNA re-replication in SW480 colon adenocarcinoma cells; AID 624297; Potency, µM (series often up to 46.1 µM), usual class: activators; SW480 DNA re-replication, Hoechst DNA content imaging, 48 h; hit rate 1.8% among 340,000; further: nearly all actives have a fitted effect of over 55% in size
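DNA re-replication was detected as more nuclei of elevated Hoechst intensity after 48 hr exposure to compound (23 nL pinned per well of 250 cells).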
Each line names hits and unclear results; the compound was inactive in the other large screens; ! = a repeat was not active. This is a sample that favours compounds with a hit; in the whole collection about 11% have one here. Unless noted, the call rests on the fitted dose curve; in most records, active means well fitted curve in the direction sought with a large enough effect; inconclusive means small, poorly fitted or top-dose-only effect, or another doubt; inactive means no such curve, though single readings can be large; an effect the other way counts as inactive or inconclusive.

COc1ccc(NC(=O)C2C3C=CC4(O3)C2C(=O)N(CCCN2CCCCC2)C4C(=O)NC2CCCC(C)C2C)cc1 (configuration not stated)	MCF10A rerep inconclusive, SW480 rereplic inconclusive
COCCn1nnnc1C(C(C)C)N(Cc1ccccc1)Cc1cc2cc(OC)ccc2[nH]c1=O (configuration not stated)	IL-1B inflam inh -56
CCOC(=O)C1=C(COC(=O)CNS(=O)(=O)c2c(F)cc(F)cc2Br)NC(=O)NC1C (configuration not stated)	none (no result: RORg inh, VP16 counter)
COc1cc2c(cc1OC)CN(C(=S)Nc1cccc(Cl)c1C)CC2	RORg inh inconclusive
CC12CCC(C/C1=N\N=C1\NC(=O)/C(=C\c3ccc(Cl)cc3)S1)C2(C)C (configuration not stated)	RORg inh inconclusive, IL-1B inflam inh -57, VP16 counter 10µM, MCF10A rerep 5.2µM, SW480 rereplic inconclusive
COc1ccccc1NC(=S)NCc1ccc2c(c1)cc(C)n2C	RORg inh 5.62µM, VP16 counter inconclusive, MCF10A rerep inconclusive, SW480 rereplic inconclusive
CCCn1c(=N)c(S(=O)(=O)c2ccc(F)cc2)cc2c(=O)n3ccccc3nc21	MCF10A rerep inconclusive, SW480 rereplic inconclusive
CS(=O)(=O)N(CCCC(=O)N1CCCCCC1)c1cccc(Cl)c1	none
Cc1ccc(NC(=O)c2nc[nH]c2C(=O)Nc2ccc(C)cc2)cc1	RORg inh 1.41µM, VP16 counter 2.82µM, MCF10A rerep inconclusive, SW480 rereplic inconclusive
Cc1c(Cc2ccc3c(c2)OCO3)sc(NC(=O)c2ccccc2)c1C(N)=O	MCF10A rerep 13µM
c1ccc(CNc2ncncc2-c2ccc3c(c2)OCO3)cc1	none (no result: IL-1B inflam inh, MCF10A rerep, SW480 rereplic)
CC(=O)NCCNc1cc(-c2ccccc2C)ncn1	none (no result: IL-1B inflam inh, MCF10A rerep, SW480 rereplic)
Nc1ccc(C(=O)N/N=C/c2cn(Cc3ccccc3)c3ccccc23)cc1	RORg inh 11µM, VP16 counter inconclusive
CC(=O)N(CCC(Cc1ccccc1)c1ccc2c(c1)OCO2)Cc1ccc(Cl)cc1 (configuration not stated)	IL-1B inflam inh inconclusive, MCF10A rerep 16µM, SW480 rereplic inconclusive
CN(c1ccccc1)S(=O)(=O)c1cccc(NC(=O)CSc2nncs2)c1	VP16 counter 22µM, SW480 rereplic inconclusive
O=C(COc1c(Br)cc(Br)c2cccnc12)N1CCCCC1	RORg inh 10µM, VP16 counter inconclusive
Cc1cccc(C)c1-n1c(C)cc(/C=N\Nc2ccc([N+](=O)[O-])cn2)c1C	MCF10A rerep 5.2µM, SW480 rereplic inconclusive
O=C(OCc1cc(=O)oc2cc(O)ccc12)c1cc(S(=O)(=O)N2CCOCC2)ccc1F	IL-1B inflam inh -102.7 (no result: RORg inh, VP16 counter)
CCCCNC(=O)C1c2ccccc2OCC(=O)N1Cc1ccccc1 (configuration not stated)	none (no result: RORg inh, VP16 counter, MCF10A rerep, SW480 rereplic)
Cc1ccc(C(=O)O/N=C(\N)c2ccccn2)c(C)c1	RORg inh inconclusive, IL-1B inflam inh inconclusive, VP16 counter 6.31µM, MCF10A rerep 7.31µM, SW480 rereplic inconclusive
O=C(CCNC(=O)c1ccc(Cl)cc1)Nc1cccc(S(=O)(=O)N2CCCCC2)c1	none (no result: RORg inh, VP16 counter)
S=C(NCCc1ccccn1)Nc1ccc(Cl)cc1Cl	RORg inh 5µM, VP16 counter inconclusive, SW480 rereplic inconclusive
Brc1ccc2ncnc(NCc3ccco3)c2c1	VP16 counter inconclusive, MCF10A rerep inconclusive
CC1CCC(NC(=O)CNC(=O)Cc2cccc3ccccc23)CC1 (configuration not stated)	none
CCn1c(-c2cccn(Cc3ccc(Cl)cc3Cl)c2=O)n[nH]c1=S	RORg inh 10µM
CC(O)CNCc1ccc(Cl)cc1Cl (configuration not stated)	none
COc1cccc(Cn2c(=O)c(-c3ccc(F)c(F)c3)nc3cncnc32)c1	none (no result: IL-1B inflam inh, MCF10A rerep, SW480 rereplic)
Cc1ccc([C@H]2N[C@]3(CCCN(Cc4ccco4)C3=O)[C@H]3C(=O)N(C)C(=O)[C@@H]23)cc1	none (no result: RORg inh, VP16 counter, MCF10A rerep, SW480 rereplic)
O=c1c2ccccc2oc2ccc(NCCCn3ccnc3)cc12	RORg inh inconclusive, IL-1B inflam inh -58
O=C1CN(C(=O)/C=C/c2cc(Br)ccc2F)CCN1	none
Cc1cccc(NC(=O)CCCN2C(=O)C(c3ccccc3)Oc3cccnc32)c1C (configuration not stated)	none
Cc1ccc(CSc2ncn(-c3ccccc3)n2)cc1	none
O=C(N/N=C/c1ccc(O)cc1O)C(=O)N/N=C/c1ccc(O)cc1O	SW480 rereplic 12µM
Cc1n[nH]c(C)c1N1C(=O)c2cccc3c(Br)ccc(c23)C1=O	IL-1B inflam inh -107.4
CSCC[C@@H]1NC(=O)C/C=C\[C@@H](C)COC(=O)[C@@H](CCSC)NC(=O)C/C=C\[C@@H](C)COC1=O	none (no result: IL-1B inflam inh, MCF10A rerep, SW480 rereplic)
CC(O)(c1cccc(F)c1)c1nc(-c2csc3ccccc23)cs1 (configuration not stated)	none (no result: RORg inh, VP16 counter, MCF10A rerep, SW480 rereplic)
CCOC(=O)c1ccc(NS(=O)(=O)c2ccc(SC)cc2)cc1	RORg inh inconclusive, VP16 counter inconclusive, MCF10A rerep 23.1µM
CCOc1ccc(NC(=O)Nc2cc(OCC(F)(F)F)cc(OCC(F)(F)F)c2)cc1	RORg inh inconclusive, MCF10A rerep inconclusive, SW480 rereplic inconclusive
S=C(NCc1ccc(Cl)cc1)Nc1ccccc1	RORg inh 2.2µM, VP16 counter 3.5µM
CCCCNC(=S)N/N=C/c1ccc(C)s1	RORg inh 1µM, VP16 counter 2.51µM
COC(=O)C1CCC(=O)N1C(c1ccc(OC)cc1)c1cc(OC)c(OC)c(OC)c1 (configuration not stated)	MCF10A rerep 1.3µM, SW480 rereplic 0.73µM (no result: RORg inh, VP16 counter)
CCCOc1cccc(C(=O)NC(=S)Nc2ccc(N3CCN(C)CC3)cc2)c1	none
CCOC(=O)c1sc(NC(=O)c2cc3c(s2)CCC(C)C3)nc1C (configuration not stated)	RORg inh 0.25µM
Cc1cccn2c(=O)c3cc(C#N)c(=NC(=O)c4ccncc4)n(CCCOC(C)C)c3nc12	MCF10A rerep 4.6µM, SW480 rereplic inconclusive
O/N=C(\c1ccc(Cl)cc1Cl)c1ncc(C(F)(F)F)cc1Cl	RORg inh 11.2µM, VP16 counter 25.1µM, MCF10A rerep inconclusive
Cc1nc(N)nc(N)c1/C=C/C(C)(C)c1ccc(Cl)cc1	RORg inh inconclusive, IL-1B inflam inh -106, VP16 counter inconclusive, MCF10A rerep inconclusive
CC(C)C(=O)N1CCC2(CC1)Oc1ccc(F)cc1C(=O)C21CC(c2ccc(Cl)cc2)=NO1 (configuration not stated)	IL-1B inflam inh -67
CC(Oc1ccc(Br)cc1)C(=O)Nn1c(=S)[nH]c2ncccc2c1=O (configuration not stated)	none (no result: IL-1B inflam inh, MCF10A rerep, SW480 rereplic)
O=C(COc1cccc2cccnc12)N1CCc2ccccc2C1	MCF10A rerep inconclusive
O=C(c1ccccc1)c1ccc(OCC(O)CNCc2cccc(Cl)c2)cc1 (configuration not stated)	IL-1B inflam inh -82, MCF10A rerep 21µM
O/N=C(/c1ccccc1)c1cc2cc(Br)cc(Br)c2o1	IL-1B inflam inh -85.3, MCF10A rerep inconclusive
COc1cc(C(Nc2ccccn2)c2ccc3ccc(C)nc3c2O)cc(OC)c1O (configuration not stated)	RORg inh 7.1µM, IL-1B inflam inh -116, VP16 counter 13µM, MCF10A rerep 13µM, SW480 rereplic 21µM
Cc1ccc2ccc(C(Nc3ccccc3)c3ccc(C(C)C)cc3)c(O)c2n1 (configuration not stated)	none (no result: RORg inh, VP16 counter, MCF10A rerep, SW480 rereplic)
NS(=O)(=O)c1ccc(NC(=S)NCc2ccc(Cl)cc2)cc1	none
